Bioassay records deposited in PubChem by several laboratories.
Sampled rows, rich in hits. Any-hit rate of the full collection: about 3.8%.
HSF1 inh: HSF1 inhibition; actives 0.77% (n = 300,000); NIH3T3-HGL HSE-luciferase, MG132-induced, luminescence 8 h; stronger effect = lower value; activity change, negative = inhibition, % at 7.5 µM (by protocol);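 active = more than half of replicate wells show activity change below -50%, luminescence cut by over half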;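 also: luciferase reports HSF-1 transcriptional activity via heat shock element; 0% = median of DMSO wells and -100% = zero luminescence signal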
HSP90 inh: blocks HSP90-mediated luciferase refolding in reticulocyte lysate; inhibition, % at 5.6 µM; Rabbit reticulocyte lysate, luciferase refolding luminescence, 3 h; actives 0.91% (n = 290,000);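 active = inhibition above the screen-wide mean plus 3 SD, computed separately per campaign, cut at about 16% in these data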;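 also: 0% = DMSO wells and 100% = 60 µM geldanamycin wells; inhibitors lower the luminescence because luciferase stays unfolded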
Hsp70 act: Hsp70 transcriptional activation, primary screen; AID 1203; HeLa Hsp70 promoter luciferase reporter, luminescence; scaled: vehicle 0, proteasome-inhibitor control 100%; actives 0.04% (n = 200,000); activation, % at 10 µM;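 active = activation above the mean across all tested compounds plus 3 SD, cutoff set per campaign, cut at about 5.5% in these data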;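 also: 100% = MG132 at 30 µM as the positive control and 0% = DMSO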
NALP1 inh: inhibitors of NALP1 inflammasome in yeast; actives 0.61% (n = 280,000); S. cerevisiae NALP1/ASC/caspase-1 growth, X-gal OD620, 72 h; inhibition, % at 10 µM; in the data active = inhibition mostly above about 24%, no sharp cut-off; inactive = mostly below about 32%
HSF-1 act: increases HSF-1 driven luciferase reporter signal. activation, % at 9 µM. NIH3T3-HGL HSF-1 luciferase reporter, MG132, 8 h; 100% = twice DMSO control signal. actives 1.7% (n = 300,000);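 active = mean replicate activation of at least 50% with a set share of replicates each reaching 50%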;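 also: 0% = median of the neutral control wells and 100% = twice that signal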
pCIP destab: p/CIP protein destabilization | actives 0.01% (n = 290,000) | Q05BA5 | F442A p/CIP-EGFP cells, EGFP fluorescence, 16 h | decrease of EGFP signal, % at 10 µM;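 active = EGFP signal decrease of at least 30% at 10 µM or well 3 SD below plate mean, unless failing retest; inactive = the rest, including hits failing retest or dose response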
Active calls of the source: *; / = no result shown.

SMILES | HSF1 inh | HSP90 inh | Hsp70 act | NALP1 inh | HSF-1 act | pCIP destab
Cc1ccc(C2=NN(S(C)(=O)=O)C(c3cccs3)C2)cc1 (stereo not drawn) | 11.4 | -0.2 | 0.3 | 12.3 | 41.6 | -5.8
O=C(Nc1ccc2ccccc2c1)c1ccc(Br)o1 | 27.5 | -7.2 | / | 9.1 | 64.9* | 0.6
O=C1CC(c2cccc(F)c2)c2c(c3ccccc3[nH]c2=O)O1 (stereo not drawn) | -4.6 | -4.1 | -0.1 | -11.7 | -12.1 | -7.0
O=C(CCC(=O)c1cccs1)NC(c1ccccc1)c1ccccc1 | 2.2 | 1.3 | 0.2 | -9.7 | -0.2 | 3.9
Clc1ccc(-c2nc(-c3ccccn3)no2)cc1Cl | 7.5 | -3.5 | -0.2 | 32.3* | 29.1 | 2.8
Cc1nn(C)c(C(=O)N/N=C/c2ccc(-c3ccccc3)cc2)c1Cl | -2.1 | -0.7 | / | -3.5 | -15.6 | -11.5
COc1ccc(C(=O)N/N=C/c2sc3ccccc3c2O)cc1 | -2.7 | 14.7 | -0.2 | 23.8 | 10.4 | -15.2
COc1cc(C)c(S(=O)(=O)N2CCN=C2c2ccccc2)cc1C | 10.3 | -4.1 | -0.5 | 4.4 | 56.1* | -11.3
Cc1cccc(N=c2oc3cc(O)ccc3cc2C(N)=O)c1 | 22.6 | -3.0 | -0.1 | -11.9 | 58.4* | -6.3
CCS(=O)(=O)Nc1ccc2c(c1)N(C(C)=O)c1ccccc1CC2 | -3.2 | 0.1 | 0.1 | 28.4* | -4.4 | -1.8
Clc1ccc2c(N/N=C/c3ccccc3Br)ccnc2c1 | 26.6 | 2.8 | -0.2 | 52.1 | 65.6* | 5.8
N#C/C(C(N)=O)=C1/SC=C(c2ccccc2)N1c1ccccc1 | -5.1 | 4.9 | / | 36.6* | -4.9 | -7.3
O=C(O)c1csc(N/N=C/c2ccc(Br)cc2)n1 | 39.3 | 15.7 | -0.2 | -25.1 | 80.7* | -12.8
COC(=O)c1ccc(NC(=O)COc2ccc(S(=O)(=O)NC(C)(C)C)cc2)cc1 | 5.8 | -0.9 | -0.2 | 8.0 | 8.5 | 8.0
Cc1ccn2c(=O)nc(SCC(=O)c3ccc(Cl)cc3)nc2c1 | 1.4 | / | / | / | -1.5 | /
O=C(c1ccc([N+](=O)[O-])o1)N1CCN(Cc2ccccc2)CC1 | 0.2 | -1.7 | / | 17.2 | 5.4 | -10.8
Cc1ccc(CNC(=O)c2ccc([N+](=O)[O-])o2)cc1 | 5.6 | 0.5 | -0.2 | -2.9 | 60.7* | -26.1
Cc1[nH]n(-c2ccccc2)c(=O)c1C(C[N+](=O)[O-])c1ccc(F)cc1 (stereo not drawn) | 238.1 | -1.0 | -0.2 | 108.8* | 281.7* | 6.6
Cc1cc(-c2n[nH]c(=S)n2/N=C/C(Cl)=C/c2ccccc2)n[nH]1 | 12.8 | 2.9 | -0.2 | 21.0 | 49.5 | -6.0
Cc1cc(Br)ccc1OCC(=O)NNC(=O)c1cnccn1 | -3.6 | 2.0 | -0.3 | 29.5 | 11.4 | 0.1
O=C(N/N=C/C=C/c1ccccc1[N+](=O)[O-])c1cccs1 | -8.4 | -4.4 | -0.3 | 23.2 | -32.7 | 8.1
Cc1ccc(CNC(=O)c2nnn(-c3cccc(C)c3)c2N)cc1 | -2.6 | -3.6 | -0.3 | 2.2 | 6.5 | 8.3
CCOc1ccc(/C=C2\SC(=S)N(CCC(=O)O)C2=O)cc1 | -60.5* | 6.8 | / | -11.8 | -62.3 | -15.4
COCCNC(=O)CSc1c2c(nc3ccc(Cl)cc13)CCCC2 | 51.2 | 0.0 | -0.1 | 10.3 | 107.4* | -3.7
COc1cc(SC)ccc1C(=O)N1CCN(Cc2ccc3c(c2)OCO3)CC1 | -9.6 | -7.1 | / | 18.4 | -8.3 | -7.1
SMILES | HSF1 inh | HSP90 inh | Hsp70 act | NALP1 inh | HSF-1 act | pCIP destab
CC12CCC(=O)N1C(C(=O)Nc1cccc(F)c1)CS2 (stereo not drawn) | -3.8 | -4.2 | / | 7.5 | -7.2 | -13.0
CCOC(=O)CSc1nc2ccccc2c(=O)n1Cc1ccco1 | 2.2 | 7.7 | -0.1 | 16.8 | 10.6 | -7.0
CC(NC(=O)C(NC(=O)C(Cc1c[nH]c2ccccc12)NC(=O)OC(C)(C)C)C(C)C)C(N)=O (stereo not drawn) | 2.1 | -1.4 | -0.4 | -10.5 | -10.3 | -1.1
COC(=O)Cc1cc(=O)[nH]c(Nc2nc3ccccc3o2)n1 | -0.2 | -0.7 | -0.1 | / | -8.8 | 5.1
COCCN(CCOC)c1ncnc2c1cnn2-c1ccccc1 | 3.6 | / | / | 9.1 | 10.1 | -1.0
CCn1c(SCC(=O)N2CCOCC2)nc2oc3c(Cl)cc(Cl)cc3c(=O)c2c1=O | 66.4 | -2.7 | 0.1 | -9.5 | 121.2* | -15.3
COc1ccc(/C(C)=N/NC(=S)NCCc2ccccc2)c(O)c1 | 20.7 | 2.3 | / | -14.5 | 52.9* | -12.0
O=C(CSCc1cnn(-c2ccccc2)c1-n1cccc1)NCc1cccs1 | / | 2.7 | -0.3 | 16.5 | / | -1.8
CCC(C)NC(=O)Cc1c(OC)ccc2cc(Br)ccc12 (stereo not drawn) | 25.7 | 4.3 | -0.3 | 11.6 | 62.3* | -3.0
O=C(NCCn1cccn1)C1CCC(=O)N(CCc2cccc(F)c2)C1 (stereo not drawn) | 18.4 | -5.2 | / | -2.8 | 51.1* | -4.6
Cc1oc2ccc(OCc3c(F)cccc3Cl)cc2c1C(=O)O | -57.3* | 3.4 | / | 16.3 | -66.2 | -9.8
Oc1cccc(Nc2ncnc3c2oc2ccccc23)c1 | 16.4 | -2.9 | / | 7.2 | 11.9 | 4.1
O=C(Nc1nc(-c2ccc([N+](=O)[O-])cc2)cs1)c1c(F)cccc1F | 7.4 | 5.0 | 0.0 | -5.1 | 26.6 | -6.8
O=C(Nc1ccc2c(c1)CCCN2C(=O)c1cccs1)c1ccccc1 | 18.8 | -3.2 | / | 32.0 | 33.1 | -7.3
S=C(c1ccc(-c2cccc(Cl)c2)o1)N1CCCCC1 | 38.4 | 0.4 | 0.1 | 38.1* | 73.1* | -11.8
Cc1ccc(C(=O)NCCOc2cccc(C)c2)cc1 | 34.3 | -2.8 | 0.1 | 5.4 | 58.7* | -1.4
O=C(N/N=C/c1ccccc1Cl)c1cccc(F)c1 | 41.6 | -2.0 | 0.2 | -7.7 | 72.6* | 1.1
Cc1cccc(NS(=O)(=O)c2ccc(C(=O)NCC(c3ccco3)N(C)C)cc2)c1C (stereo not drawn) | -1.7 | -7.4 | / | 22.5 | -2.5 | -3.6
COc1c(N2CCN(C(=S)NC3CC4CCC3C4)C(C)C2)c(F)cc2c(=O)c(C(=O)O)cn(C3CC3)c12 (stereo not drawn) | -55.2* | -1.0 | / | 2.3 | -67.9 | 2.0
CC(C)Cc1ccc(C#N)c(SCC(N)=O)n1 | -58.5* | -2.5 | -0.3 | 13.8 | -69.3 | 2.8
CN(C(=O)/C=C/c1ccc(F)cc1)C1CCCCC1 | 45.8 | / | / | / | 61.2* | /
CC(C)N(C(=O)COC(=O)CNC(=O)c1ccc(Br)cc1)c1ccccc1 | -4.1 | 0.1 | 0.2 | 11.4 | -24.8 | -0.6
CCOC(=O)c1cnc2c(N=Nc3cccc(Cl)c3)c(N)nn2c1N | / | -0.6 | -0.1 | 83.5* | / | -5.4
